CYP2C19 act: increases human CYP2C19 enzyme activity | P33261 | activation factor at 5 µM | recombinant CYP2C19, luciferin-H EGE luminescence; stronger effect = higher value; 0 = fully inhibited enzyme, 1 = untreated enzyme | 96,000 tested, under 10 active;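 active means activation factor of at least 2 at 5 µM in the primary screen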
CYP2C9 act: CYP2C9 (human) activation; recombinant CYP2C9, luciferin-H conversion, luminescence; stronger effect = higher value; factor 1 = untreated enzyme, 0 = blocked; activation factor at 5 µM; 96,000 compounds, 1.4% hits; AID 1024;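 active means activation factor of 2 or more for CYP2C9 at a 5 µM dose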
Cav32 inh: blocks human Cav3.2 T-type calcium channel; Cav3.2-expressing cells, Fluo-4 calcium fluorescence FDSS; stronger effect = lower value; B-score at 10 µM; 100,000 compounds, 4% hits;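 active means single-dose well whose peak fluorescence ratio is a statistical outlier from its plate by either plate-standardised score or position-corrected B-score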
Target sequence (O95180 whole entry, looked up): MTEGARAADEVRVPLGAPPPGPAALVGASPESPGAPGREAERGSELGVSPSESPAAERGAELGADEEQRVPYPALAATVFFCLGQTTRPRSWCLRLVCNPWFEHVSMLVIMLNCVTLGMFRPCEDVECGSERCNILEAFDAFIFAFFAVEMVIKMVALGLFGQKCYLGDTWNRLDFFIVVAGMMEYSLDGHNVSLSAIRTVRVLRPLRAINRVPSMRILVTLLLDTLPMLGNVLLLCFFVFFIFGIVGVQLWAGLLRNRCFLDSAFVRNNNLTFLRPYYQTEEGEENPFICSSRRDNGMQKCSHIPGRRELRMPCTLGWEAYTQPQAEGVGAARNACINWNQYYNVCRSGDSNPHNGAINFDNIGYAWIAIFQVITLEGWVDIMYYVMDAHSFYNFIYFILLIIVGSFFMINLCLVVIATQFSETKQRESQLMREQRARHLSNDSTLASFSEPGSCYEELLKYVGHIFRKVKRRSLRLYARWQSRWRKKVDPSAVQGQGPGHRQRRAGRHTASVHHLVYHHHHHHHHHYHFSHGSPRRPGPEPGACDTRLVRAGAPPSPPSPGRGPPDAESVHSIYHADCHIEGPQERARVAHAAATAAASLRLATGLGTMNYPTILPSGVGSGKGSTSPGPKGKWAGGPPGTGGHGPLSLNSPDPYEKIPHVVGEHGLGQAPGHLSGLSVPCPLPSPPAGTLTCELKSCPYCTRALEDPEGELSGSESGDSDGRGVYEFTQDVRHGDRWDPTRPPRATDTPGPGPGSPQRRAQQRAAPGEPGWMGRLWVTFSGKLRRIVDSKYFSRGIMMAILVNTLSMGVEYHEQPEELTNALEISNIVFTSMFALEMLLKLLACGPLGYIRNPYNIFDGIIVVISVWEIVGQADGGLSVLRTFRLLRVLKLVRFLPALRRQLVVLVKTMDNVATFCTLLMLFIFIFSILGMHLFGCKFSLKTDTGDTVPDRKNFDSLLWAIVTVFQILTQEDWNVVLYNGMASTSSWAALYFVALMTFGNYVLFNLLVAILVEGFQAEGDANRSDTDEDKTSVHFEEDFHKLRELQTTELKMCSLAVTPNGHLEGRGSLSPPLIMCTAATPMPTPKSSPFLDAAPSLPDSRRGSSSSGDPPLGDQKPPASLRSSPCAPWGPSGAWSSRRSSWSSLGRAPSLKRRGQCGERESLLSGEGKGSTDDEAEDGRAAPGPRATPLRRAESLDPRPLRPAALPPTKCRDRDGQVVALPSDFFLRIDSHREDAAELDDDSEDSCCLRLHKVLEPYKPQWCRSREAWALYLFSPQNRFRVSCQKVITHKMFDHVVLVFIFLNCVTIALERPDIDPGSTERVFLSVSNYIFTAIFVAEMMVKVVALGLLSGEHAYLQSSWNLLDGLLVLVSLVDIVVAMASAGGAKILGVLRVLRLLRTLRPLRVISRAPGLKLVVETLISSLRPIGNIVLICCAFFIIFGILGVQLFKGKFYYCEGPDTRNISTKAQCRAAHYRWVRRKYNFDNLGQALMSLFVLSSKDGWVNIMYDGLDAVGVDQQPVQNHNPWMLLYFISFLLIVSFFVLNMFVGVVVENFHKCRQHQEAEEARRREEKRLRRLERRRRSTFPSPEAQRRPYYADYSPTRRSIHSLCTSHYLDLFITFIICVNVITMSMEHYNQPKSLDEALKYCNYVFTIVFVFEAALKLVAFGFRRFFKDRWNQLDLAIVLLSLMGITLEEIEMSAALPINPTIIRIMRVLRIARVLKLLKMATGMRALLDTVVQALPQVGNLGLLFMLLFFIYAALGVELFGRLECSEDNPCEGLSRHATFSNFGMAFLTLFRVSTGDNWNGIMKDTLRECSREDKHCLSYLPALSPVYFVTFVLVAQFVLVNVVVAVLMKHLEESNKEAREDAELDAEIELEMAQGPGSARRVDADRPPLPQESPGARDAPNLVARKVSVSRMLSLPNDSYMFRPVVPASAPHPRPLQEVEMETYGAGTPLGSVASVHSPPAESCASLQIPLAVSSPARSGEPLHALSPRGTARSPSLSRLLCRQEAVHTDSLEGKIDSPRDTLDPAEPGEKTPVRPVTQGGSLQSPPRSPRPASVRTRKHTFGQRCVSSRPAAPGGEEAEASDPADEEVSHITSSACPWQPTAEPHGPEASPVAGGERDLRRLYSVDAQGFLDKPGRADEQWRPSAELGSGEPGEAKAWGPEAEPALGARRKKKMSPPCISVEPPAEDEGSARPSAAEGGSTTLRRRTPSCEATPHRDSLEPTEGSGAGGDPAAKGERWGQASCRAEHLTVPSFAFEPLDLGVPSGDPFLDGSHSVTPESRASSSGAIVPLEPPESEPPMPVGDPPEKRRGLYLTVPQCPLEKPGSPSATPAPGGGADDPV
CYP2C9 inh: blocks human cytochrome P450 2C9; P11712; CYP2C9 Supersomes, luciferin-H conversion, luminescence; inhibition, % at 5 µM; 96,000 compounds, 20% hits;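 active means blocking of liver enzyme CYP2C9 beyond about 50% at 5 µM, limit read from the data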
CYP2C19 inhib: blocks human cytochrome P450 2C19; CYP2C19 Supersomes, luciferin-H EGE luminescence, 30 min; inhibition, % at 5 µM; 96,000 compounds, 21% hits;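 active means CYP2C19 inhibition above a set limit at 5 µM in the primary screen, cut at about 50% in these data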
Numbers stand for hits; 0 = inactive; - = no result given. Sampled rows, rich in hits. Any-hit rate of the full collection: about 27%.

SMILES	CYP2C19 act	CYP2C9 act	Cav32 inh	CYP2C9 inh	CYP2C19 inhib
O=S1(=O)N=C(Oc2cccc3ccccc23)c2ccccc21	-	-	0	-	-
O=C(NCCc1ccccc1)C1CCCN(S(=O)(=O)c2cccc3nonc23)C1 (stereo unspecified)	0	0	0	0	0
CS(=O)c1ccccc1COC(=O)Nc1ccc(Cl)cc1 (stereo unspecified)	0	0	0	0	94.6
CC(C)(O)[C@@H]1[C@@H]2C[C@@]3(CC[C@]4(C)C(CCC5[C@@]6(C)CC[C@H](O)C(C)(C)C6CC[C@]54C)[C@@H]13)C(=O)O2 (stereo partly specified)	-	-	0	-	-
CCc1[nH]nc2c1C(c1cccc(OC(=O)N3CCOCC3)c1)C(C#N)=C(N)O2 (stereo unspecified)	0	0	0	0	70.3
CCNS(=O)(=O)c1ccc(OC)c(C)c1	0	2.7	0	0	0
O=C(CCCn1c(=S)[nH]c2cc3c(cc2c1=O)OCO3)N1CCN(c2ncccn2)CC1	0	0	0	50	0
CCN(CC)C(=O)N1CCN(S(=O)(=O)c2ccc(C)cc2)CC1	0	0	0	0	0
CCO[C@H]1OC(C(=O)NC2CC2)=C[C@@H](c2csc3ccccc23)[C@@H]1CCCO	-	-	0	-	-
CCOc1cc(CNCC2CCCO2)cc(Br)c1OCC(N)=O (stereo unspecified)	0	0	0	0	0
CCOc1ccccc1-n1nnnc1SCc1nc2ccccc2s1	0	0	-	0	0
COc1ccccc1CNC(=O)C(NS(=O)(=O)c1ccc2c(c1)oc(=O)n2C)C(C)C (stereo unspecified)	0	0	0	0	0
COc1ccc(CCN2C(=NC(=O)CCC(=O)O)SC3CS(=O)(=O)CC32)cc1 (stereo unspecified)	0	0	0	0	0
O=C(N/N=C1/CCCc2ccccc21)C(c1ccccc1)c1ccccc1	0	0	0	0	0
O=C(NCCc1c[nH]c2ccccc12)c1cc2sccc2n1Cc1ccccc1	0	0	-5	82	65
C=CCOC(=O)c1ccc(-n2cncn2)nc1	0	0	0	0	80
CCOc1ccc(Nc2cc(=O)oc3ccccc23)cc1	0	0	0	0	0
C=CCn1c(COc2ccc(Cl)cc2)nnc1SCC(=O)N/N=C/c1cccc(O)c1	0	0	0	0	0
CC(=O)N1c2ccccc2C(C)(c2ccccc2)CC1(C)C (stereo unspecified)	0	0	-5	54	64
O=C(CSc1nnc(-c2cnccn2)n1Cc1ccco1)Nc1ccc(Br)cc1	0	0	0	59.0	0
CCCn1c(SCC(=O)Nc2sc(C)c(C)c2C(=O)OCC)nc2c1c(=O)n(C)c(=O)n2C	0	0	0	66	0
CCOC(=O)CC1(c2ccccc2)CCOC(C)(C)C1 (stereo unspecified)	0	0	0	0	87.4
O=C(Oc1ccc(-c2nnco2)cc1)N(c1ccccc1)c1ccccc1	0	0	0	0	69.2
CCOc1ccc(C(C)=O)cc1COC(=O)C1=COCCO1	0	0	0	0	64
COc1cc(-c2nc3cnccn3c2Nc2ccc(C(C)C)cc2)ccc1O	0	0	0	0	0
SMILES	CYP2C19 act	CYP2C9 act	Cav32 inh	CYP2C9 inh	CYP2C19 inhib
Cc1cc2nc(CCN(Cc3cccnc3)C(=S)Nc3ccccc3)[nH]c2cc1C	0	0	0	0	0
CC1(C)CC(CC(=O)O)(c2ccccc2)CCO1 (stereo unspecified)	0	0	0	0	0
COc1cc2[nH]c(=O)n(CCCCCC(=O)NCCCN3CCC(C)CC3)c(=O)c2cc1OC	-	-	0	-	-
COC(=O)c1cn(NC(=O)c2cc(OC)cc(OC)c2)c(=O)c2ccccc12	0	0	0	78	0
N#CCc1c(C#N)c(N)nc(N2CCN(Cc3ccc4c(c3)OCO4)CC2)c1C#N	0	0	-	54	0
CCCS(=O)(=O)N1CCCC(c2nc(-c3cccc(OC)c3)no2)C1 (stereo unspecified)	0	0	-4.01	76.9	80.2
O=C(NCc1ccco1)c1nn2c(C(F)(F)F)cc(-c3cccs3)nc2c1Br	0	0	0	73	0
COc1ccc(-c2nc(-c3ccccc3)nc(Cl)c2C#N)cc1	0	0	0	0	0
O=c1c2ccccc2nc(SCc2cn3ccsc3n2)n1-c1ccc(F)cc1	0	0	0	97	84
CCC(=O)NC1(C(F)(F)F)C(=O)Nc2c1c(=O)n(C)c(=O)n2C (stereo unspecified)	0	0	2.9	58	72
CCc1ccc(C2=NN(c3ccc(S(N)(=O)=O)cc3)C(c3ccc(F)cc3)C2)cc1 (stereo unspecified)	0	0	0	0	0
Clc1cc(NCc2cccs2)ccc1N1CCOCC1	0	0	0	81	94
CCOC(=O)c1c(NC(=O)CSc2nnnn2CC)sc(C)c1C	0	0	0	52	0
O=C1CC(C(=O)O)S/C(=N\NC(=O)c2ccccc2)N1 (stereo unspecified)	0	0	0	0	0
COc1ccc([N+](=O)[O-])cc1NCc1ccccc1C	0	0	0	69	68
CC(=O)c1c(C(C)=O)c(C)n(-c2ccc(N)cc2)c1C	0	0	-	0	0
O=C(COc1ccc(Cl)cc1Cl)Nc1nc2n(n1)C(c1ccccc1)CC(=O)N2 (stereo unspecified)	0	0	-3.7	0	0
CCOc1ccc2[nH]c(=O)c(CN(CCO)C(=O)CC)cc2c1	0	0	0	0	0
COc1ccc(CN2[C@@H](CC(=O)O)c3ccccc3S2(=O)=O)cc1	-	-	0	-	-
COc1ccc(CCN(Cc2cc3cccc(C)c3[nH]c2=O)C(=O)NC2CCCCC2)cc1OC	0	0	0	75	66
COc1ccc(/C=N/NC(=O)Nc2cccc3nsnc23)c(OC)c1	0	0	0	0	0
COc1cccc(-c2nnc3sc(-c4ccccn4)nn23)c1	0	0	0	0	63.2
Cc1cccc2cc3c(nc12)SC(=NCC1CCCO1)N(Cc1ccco1)C3 (stereo unspecified)	0	0	0	57	0
c1coc(-c2nn3c(Cn4nnc5ccccc54)nnc3s2)c1	0	0	0	0	75.5
CCN(CC)S(=O)(=O)c1cc([N+](=O)[O-])ccc1NNC(=O)Nc1ccccc1OC	0	0	-9.1	63	51
SMILES	CYP2C19 act	CYP2C9 act	Cav32 inh	CYP2C9 inh	CYP2C19 inhib
CCn1c(SC)nnc1-c1c[nH]c2ccccc12	0	0	0	0	72
Cc1ccc(-n2cnc3cc(NCc4cccs4)ccc32)cc1	0	0	0	93	90
O=C(NCCN1CCN(c2ccccc2)CC1)C1CCN(S(=O)(=O)c2cccs2)CC1	0	0	0	0	0
CC(CCc1ccccc1)NC(=O)C1CCN(S(=O)(=O)N2CCCCC2)CC1 (stereo unspecified)	0	0	0	0	0
CCn1c(=O)c2cc(S(=O)(=O)NC3CCCCC3)ccc2n(CC)c1=O	0	0	0	53.0	0
COc1ccccc1NC(=O)Nc1ccc2c(c1)OCCO2	0	0	0	54	82
O=C(NC1CC1)C1CCN(c2ccc(S(=O)(=O)N3CCOCC3)cc2Cl)CC1	0	0	0	78	0
COc1ccc(CN(C2CCCC2)S(=O)(=O)c2ccc(-n3cnnn3)cc2)cc1OC	-	-	0	-	-
NNC(=O)c1cnn(Cc2ccccc2)c1N	-	-	0	-	-
COc1ccc(-c2nc(CSCC(=O)N3CCN(C(=O)c4ccco4)CC3)c(C)o2)cc1OC	0	0	0	0	0

From PubChem
